# Data as given in ChEMBL document CHEMBL3988442, “University of Dundee, Small-Polar-MMV Screening Library” (2021).
# In all, about 38,000 compounds went through this assay and about 1,200 (3.2%) showed an effect of 50% or more. The median lay at about -58%. Shown is part of a subset that was picked to be rich in strong results.
# Test system: Plasmodium falciparum
# Assay: Calibr Malaria Delayed Death Assay SOP
# Assay type: functional, organism-based
# Design: scale not given: in the data most compounds retested in dose-response had high values
# Settings: concentration 4.99e-06 (unit not given; other assays of the set use mol/L)
row,SMILES,Percent Effect [%]
1,COc1ccc(CNC(C)c2cccc(Cl)c2)c(OC)c1OC (configuration not stated),42.06
2,O=C(NCC(O)c1ccsc1)Nc1cccs1 (configuration not stated),-26.53
3,CC(C)(C)c1cnc(CN2CCC(CO)CC2)o1,-57.31
4,CN(C)C(=O)N1C[C@@H]2CC[C@H](C1)N(C/C=C/c1ccc(F)cc1)C2,56.59
5,O=C1CCc2cc(-c3csc(CCN4CCOC4=O)n3)c(F)cc2N1,10.62
6,O=c1oc2ccccc2n1CCCN1CCCC1c1ccc(O)cc1 (configuration not stated),52.75
7,COc1ccc(CNC(C)c2ccc(Cl)c(Cl)c2)c(OC)c1OC (configuration not stated),65.05
8,CN(C)C(=O)CN1CCC2(COCc3cnc(N4CCOCC4)nc32)C1.O=C(O)C(F)(F)F (configuration not stated),13
9,Cc1cccc(Nc2nccnc2C2CCCN(CC(=O)N(C)C)C2)n1 (configuration not stated),-114.3
10,Cc1cnn(CC2CN(Cc3nc(-c4ccco4)no3)CCO2)c1 (configuration not stated),-38.17
11,Cc1ccc(C)c(-n2ccc3nc(N4CCCC4)ncc3c2=O)c1,-31.4
12,Cc1nc(O)cc(C2CCCN(Cc3c(Cl)cncc3Cl)C2)n1 (configuration not stated),-29.03
13,Cc1cccc(NC(=O)CN(C)C(=O)c2scnc2C)n1,-36.36
14,Cc1nc2c(c(NCc3cc4ccccc4s3)n1)CCNCC2,89.06
15,CCc1ncc2c(n1)CN(Cc1nnc(CC)o1)CC2,-50.82
16,CN(Cc1noc2c1CCCC2)C(=O)Nc1cncc(F)c1,-40.24
17,Cc1noc(C)c1CN1CCc2ncnc(-c3cnn(C)c3)c2CC1.O=C(O)C(F)(F)F,-17.12
18,c1ccc2c(c1)COC1(CCCC1)N2,-67.59
19,CCCSCC(=O)N1CCCC(CO)(CCC)C1 (configuration not stated),-200.5
20,CC(C)NCc1cccnc1N1CCN(c2ccccn2)CC1,3.171
21,CN1CC(c2ccccc2)CC2(CCN(Cc3ncc[nH]3)CC2)C1 (configuration not stated),82.67
22,Cc1ccc(N2CC[C@H](OCC3CC3)[C@@H]2Cc2cccnc2)nn1.O=C(O)C(F)(F)F,-86.08

row,SMILES,Percent Effect [%]
1,O=C(NCc1ccco1)c1cc(N2CC[C@@H](O)C2)ccn1,-225.7
2,CC(=O)N1CC(C)CN(C(=O)c2cnccn2)c2ccccc21 (configuration not stated),-30.69
3,OCc1cn([C@@H]2c3ccccc3C3(CCNCC3)[C@H]2O)nn1,-123.5
4,Cl.Cl.c1ccc2c(c1)C(NC1CCCC1)CC21CCNCC1 (configuration not stated),74.54
5,CC(C)(C)n1cc(C2=CCN(CCc3ccccn3)CC2)cn1,43.76
6,Fc1cccnc1N1CCC2(CNCCC2(F)F)C1 (configuration not stated),45.04
7,CC(=O)c1ccc(-c2cc(C(F)(F)F)cc(N(C)C)n2)cc1,-183.7
8,CN1CCN(C)C2(CCN(Cc3ccc(C4CCCCO4)o3)CC2)C1 (configuration not stated),-149.2
9,O=C(COCC(=O)N(c1ccccc1)c1ccccc1)N1CCCCC1,-158.5
10,CC[C@H]1CN2CC[C@H]1C[C@@H]2CNC(=O)c1ccco1,-30.73
11,CCn1cc(-c2cc(C(F)F)n3nc(CC(=O)O)nc3n2)cn1,-21.51
12,Cn1cc(CN2C[C@@H]3COC[C@]3(COCC3CC3)C2)cn1.O=C(O)C(F)(F)F,-16.85
13,Cc1ccncc1NS(=O)(=O)c1ccc(Cl)s1,-120.5
14,Cc1noc(C)c1CN1C(=O)[C@H]2CC[C@@H]1CN(Cc1cccc(O)c1)C2,-156.5
15,Cc1cc(Cl)cc(C)c1CNC1CCN(CC(=O)N(C)C)CC1,52.71
16,CN1CCN(C[C@H]2CC[C@@H](Cc3ccc4c(c3)OCO4)O2)CC1,-29.46
17,Cc1nc(CN(C)C2CCN(CC3CCOCC3)C2)no1 (configuration not stated),-100.7
18,O=C(O)C(F)(F)F.O=C(O)C(F)(F)F.c1cncc(C2COC3(CCN(Cc4nccs4)CC3)C2)c1 (configuration not stated),-1.865
19,C1CCC(c2nc3c(c(N4CCN5CCCC5C4)n2)CCNCC3)C1 (configuration not stated),77.28
20,CSc1ccc(CNC2CCN(CCc3ccncc3)CC2)cc1,92.6
21,OC(COc1ccccc1)CN1CCN(c2nccs2)CC1 (configuration not stated),-10.76
22,COCCN(CC1CCCN(C2Cc3ccccc3C2)C1)C(=O)CO (configuration not stated),58.68

row,SMILES,Percent Effect [%]
1,Cc1csc(CNC(=O)NCC2(c3ccc4c(c3)OCO4)CC2)n1,-58.48
2,NCc1ccnc(Oc2ccccc2)c1,-83.78
3,Cc1n[nH]cc1CNCc1ccnc(OCC(F)(F)F)c1.Cl,-70.94
4,CN1CCNC(=O)C12CCN(Cc1ccco1)CC2.O=C(O)C(F)(F)F.O=C(O)C(F)(F)F,-34.77
5,Cc1nn(CCNS(=O)(=O)NCc2ccccc2)c(C)c1Cl,-125.5
6,O=C(O)C(F)(F)F.O=C(O)C(F)(F)F.O=C1CO[C@@H]2CN(Cc3cccs3)C[C@H]2N1Cc1cccnc1,-34.75
7,OCCN(CCO)Cc1ccc(Br)c2cccnc12,-31.32
8,Cc1nc(C)n(C2CCCN(C(=O)CCc3ccccn3)C2)n1 (configuration not stated),-132.7
9,Cc1nc2c(c(NC3CCN(Cc4ccccc4)CC3)n1)CCNCC2,78.1
10,CCc1cc(N2CCC(Nc3ccc(Cl)cn3)CC2)ncn1,-58.54
11,O=c1ccc2c(n1CC1CC1)CCN(c1ncccn1)CC2,5.282
12,Cc1ccc2c(c1)OCCCC2NC1CCN(C)CC1 (configuration not stated),47.45
13,CCOCCCNC(=O)Cc1cccc(F)c1,-98.72
14,Cc1nn(CC(O)CN2CCC(C)CC2)c(=O)c(C#N)c1C (configuration not stated),-55.82
15,COc1ccc(C(C)N2CCC(CO)CC2)cc1Cl (configuration not stated),-19.12
16,COc1cc(C(=O)N(Cc2ccco2)C2CC2)cc(OC)c1OC,-36.86
17,CN1CCCc2c1nc1c(c2N)CCC1,-51.79
18,CC(=O)c1cccc(OCc2cc(C(=O)N3CCCCO3)n[nH]2)c1,-55.13
19,Fc1ccc(CNCCn2cccn2)c(Cl)c1,-121.7
20,Cc1nc(N2CCCC2)ncc1C(=O)Nc1ccc(Br)cc1,-75.85
21,CC(C)CN(C(=O)Nc1cccnc1)C1CC1,-3.552
22,CCN(CC)C(=O)N1CCN(Cc2cnc(C)nc2)[C@H]2CS(=O)(=O)C[C@H]21,-158.8

row,SMILES,Percent Effect [%]
1,COc1ccc(CN2CC[C@@H](O)[C@@H]2Cc2cnn(C)c2)cc1.O=C(O)C(F)(F)F,-130.2
2,Cc1ccsc1CN(C)Cc1ncccc1C(=O)O,-86.93
3,O=C(c1cnccn1)N1CCCC(c2cccc(-n3ccnc3)n2)C1 (configuration not stated),-38.64
4,CO[C@@H]1CCN(Cc2ccoc2)[C@@H]2CN(Cc3ccco3)C[C@@H]21.O=C(O)C(F)(F)F.O=C(O)C(F)(F)F,46.48
5,CCC(NCc1ccccn1)c1ccccc1OCC(=O)NC (configuration not stated),-34.3
6,CC(C)C(NC(=O)N1CCS(=O)(=O)CC1)c1ccccc1Cl (configuration not stated),-66.72
7,CC(=O)c1c(C)nn(CC(=O)Nc2ccc(Br)cc2)c1C,66.34
8,CN(C)C(=O)CC1CC2(CCN(Cc3ccco3)CC2)c2ccccc21.O=C(O)C(F)(F)F (configuration not stated),24.78
9,CN(C)c1nc2c(c(NCc3cc(O)ncn3)n1)CCCC2,89.31
10,Cn1cc(CN2CCC3(CCN(c4cnn(C)c4)C3=O)C2)cn1.O=C(O)C(F)(F)F (configuration not stated),-38.46
11,C1CCC(CO[C@@H]2CC[C@H]3[C@H]2OCCN3CC2CCOCC2)C1.O=C(O)C(F)(F)F,-55.18
12,Cc1cc(CN2CCN(C(=O)C(C(C)C)n3cncn3)CC2)on1 (configuration not stated),-30.78
13,O=C(NCc1ccco1)[C@H]1CC[C@@H]2[C@@H](CCN2Cc2cccnc2)O1.O=C(O)C(F)(F)F.O=C(O)C(F)(F)F,-37.9
14,Cc1cc(CN2CCCC2)cc(Oc2ccc3c(c2)CC(CN)O3)c1 (configuration not stated),26.4
15,CN(CCOCC(F)(F)F)CC1CCN(CCO)CC1,17.18
16,O=C(C1CCC1)N1CC[C@@H]2CN(Cc3cccnc3)S(=O)(=O)[C@@H]2CC1,-57.62
17,COc1cc(NC(=O)c2cc(Cl)ccc2F)c(C(=O)N(C)C)cc1OC,-86.88
18,CCc1c(C)sc2c1c(N)nc(=O)n2CCN(C)C,14.15
19,CC(C)Oc1ccc(C(=O)N2CCCC2c2cnn(C)c2)cn1 (configuration not stated),-40.89
20,Cc1ccccc1-c1noc(CN2CCn3c(nnc3C3CC3)C2)n1,50.31
21,CS(=O)(=O)CCCNC1(c2cccc(F)c2)CC1,-29.12
